APOBEC3G inh = blocks human APOBEC3G single-stranded DNA deamination; 330,000 compounds, 0.28% hits; inhibition, % at 20 µM; recombinant A3G, ssDNA deamination FAM/TAMRA fluorescence;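 active means inhibition of at least 40% at 20 µM, with no more than 30% in the related APOBEC3A deaminase screen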
Target sequence (Q9HC16 whole entry, looked up): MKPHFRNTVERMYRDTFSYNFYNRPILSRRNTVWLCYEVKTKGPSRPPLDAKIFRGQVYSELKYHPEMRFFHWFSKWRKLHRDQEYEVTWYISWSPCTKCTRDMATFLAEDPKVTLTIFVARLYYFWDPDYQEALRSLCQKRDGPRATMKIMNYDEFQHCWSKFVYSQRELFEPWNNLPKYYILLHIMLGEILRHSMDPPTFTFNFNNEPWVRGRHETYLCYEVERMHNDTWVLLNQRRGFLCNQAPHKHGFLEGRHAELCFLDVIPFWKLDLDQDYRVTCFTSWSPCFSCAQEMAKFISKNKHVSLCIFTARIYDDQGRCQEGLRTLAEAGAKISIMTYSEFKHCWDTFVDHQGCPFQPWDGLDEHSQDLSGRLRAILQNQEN
TAG inh = inhibitors of triacylglycerol accumulation. H9c2 cells, Nile Red lipid (TAG) fluorescence; cells loaded with 200 µM oleic acid. inhibition, % at 12.5 µM. 230,000 compounds, 0.66% hits. AID 651582;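 active means pattern-corrected inhibition of lipid staining of at least 50% with the nuclear-stain viability signal not falling by more than 50%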
H9c2 protect = myocardial damage modulation in H9c2 cells; H9c2 cardiomyocytes, H2O2 injury protection, ATPLite, 2 h; protection from H2O2 cell death, % at 20 µM; 360,000 compounds, 0.63% hits; AID 588492;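 active means compounds giving at least 50% protection of heart cells from peroxide-induced death in the single-dose screen, raw or plate-pattern-corrected value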
A3A deaminase = inhibitors of human APOBEC3A DNA deaminase. P31941. recombinant A3A, FAM/TAMRA ssDNA deamination fluorescence. inhibition, % at 20 µM. 330,000 compounds, 0.41% hits. AID 493011;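 active means at least 40% inhibition at 20 µM here, with at most 30% in a related deaminase screen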
Target sequence (P31941 whole entry, looked up): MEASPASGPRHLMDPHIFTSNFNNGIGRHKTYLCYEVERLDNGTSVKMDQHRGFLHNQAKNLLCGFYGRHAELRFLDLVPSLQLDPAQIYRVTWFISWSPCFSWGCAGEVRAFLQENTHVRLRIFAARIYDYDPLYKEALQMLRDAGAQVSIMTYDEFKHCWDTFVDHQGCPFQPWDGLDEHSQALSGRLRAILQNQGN
PfG6PD inh = PfG6PD (Plasmodium falciparum) enzyme inhibition; PfGluPho enzyme, NADPH resazurin-diaphorase fluorescence; AID 504690; inhibition, % at 20 µM; 350,000 compounds, 0.78% hits;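 active means inhibition reaching at least a set limit at 20 µM in the primary screen, cut at about 59% in these data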
NadD block = NadD (S. aureus) enzyme inhibition; inhibition, % at 20 µM; purified NadD enzyme, colorimetric absorbance read-out; 360,000 compounds, 0.78% hits; AID 602399; in the data active means inhibition above about 26%
A3G conf = confirmation of human APOBEC3G DNA deaminase inhibitors; shares compounds with APOBEC3G inh; recombinant A3G ssDNA deaminase, UDG/FAM-TAMRA fluorescence; inhibition, % at 20 µM; 890 compounds, 72% hits;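 active means inhibition reaching a set limit in any replicate at 20 µM, the limit being 80% of the first screen's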
UDG A3G counter = counter-screen for APOBEC3G inhibitors: E. coli UDG | shares compounds with APOBEC3G inh | UDG counterscreen, FAM/TAMRA oligo fluorescence | inhibition, % at 20 µM | 710 tested, under 10 active;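 active means compounds giving 40% or more inhibition at 20 µM in any one of the three replicates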;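 further: inhibitors lower the FAM signal released by uracil excision and alkaline cleavage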
PfG6PD confirm = PfG6PD inhibition, single-dose confirmed; recombinant PfGluPho, NADPH-diaphorase-resazurin fluorescence; inhibition, % at 20 µM; 2,400 compounds, 34% hits; shares compounds with PfG6PD inh;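 active means inhibition of at least 50% at 20 µM in any single replicate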
Diaphorase 10uM = counter-screen for P. falciparum G6PD inhibitors: diaphorase inhibitors, oxidizers. diaphorase-coupled resazurin reduction, fluorescence, NADPH 10 uM. shares compounds with PfG6PD inh. AID 504862. inhibition, % at 20 µM. 820 compounds, 39% hits;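 active means average inhibition reaching 50% or more with the compound at 20 µM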;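 further: resorufin red fluorescence formed as diaphorase reduces resazurin using NADPH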
Diaph ctr 30uM = inhibits diaphorase or oxidizes, flagging false PfG6PD hits. shares compounds with PfG6PD inh. Diaphorase/resazurin coupled assay, resorufin fluorescence, 30 uM NADPH. inhibition, % at 20 µM. 820 compounds, 29% hits;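 active means inhibition averaging 50% or more, tested at 20 µM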
Of the large screens only hits and unclear results are named; the others gave an inactive call (follow-up assays come after a bar, where shown). Compounds with a hit are over-represented: about 2.9% of the library has one in this group of screens.

Cc1cccc(-c2cc(C(=O)Nc3ccc4c(c3)OCCO4)c3ccccc3n2)c1	none
Cc1cc(NC(=O)CN2C(=O)NC3(CCCCC3)C2=O)ccc1N1CCCC1	none
O=C(CSC(=O)c1ccccc1)Nc1ccccc1F	APOBEC3G inh 41.4, PfG6PD inh 62.7 | A3G conf 37.5 | UDG A3G counter inactive | PfG6PD confirm inactive
Cc1cc(C(=O)NNC(=O)Cc2ccc(Cl)c(Cl)c2)c(C)o1	none
COc1cc2oc(=O)cc(CN3CCCC3)c2cc1Cl	none (no result: APOBEC3G inh, TAG inh, A3A deaminase, PfG6PD inh)
COc1ccc(-n2ncc3c(=O)n(CC(=O)NC(C)C)cnc32)cc1	none (no result: TAG inh)
Nc1cccc2c(O)cccc12	none
CCOc1ccc(C(=S)NC2CCCCC2)cc1OC	APOBEC3G inh 58.4, PfG6PD inh 62.1 (no result: TAG inh) | A3G conf 50.5 | UDG A3G counter inactive | PfG6PD confirm inactive
CN=c1nc(-c2ccccc2)n(-c2ccccc2)s1	APOBEC3G inh 79.5, PfG6PD inh 121.2 | A3G conf 95.5 | UDG A3G counter inactive | PfG6PD confirm 110.9 | Diaphorase 10uM inactive | Diaph ctr 30uM inactive
COc1ccccc1C(=O)NC(=O)COC(=O)Cc1n[nH]c(=O)c2ccccc12	none
c1ccc2c(c1)nnn2Cc1nnc2sc(-c3ccc4c(c3)OCCO4)nn12	none (no result: TAG inh)
O=c1cnnc(N/N=C/c2ccccn2)[nH]1	none | PfG6PD confirm inactive
O=C(COc1ccccc1)Nc1ncn[nH]1	none
CN1CCN(C(=O)c2sc(=S)n(-c3ccccc3)c2N)CC1	APOBEC3G inh 66.2, PfG6PD inh 82.3 (no result: TAG inh) | A3G conf 80.8 | UDG A3G counter inactive | PfG6PD confirm 83.4 | Diaphorase 10uM inactive | Diaph ctr 30uM inactive
Cc1ccc(-c2csc3n[nH]c(=S)n23)cc1	APOBEC3G inh 59.6, PfG6PD inh 62.6 (no result: TAG inh) | A3G conf 82.0 | UDG A3G counter inactive | PfG6PD confirm inactive
O=C(NC1CCCCCC1)C(=S)N1CCOCC1	APOBEC3G inh 54.3, PfG6PD inh 59.1 | A3G conf 44.1 | UDG A3G counter inactive | PfG6PD confirm inactive
CC(C)N(C(=O)CSc1nnc(-c2cc3ccccc3cc2O)n1Cc1ccco1)C(C)C	none
OCCNCCO	none (no result: TAG inh)
O=C(Nc1nnc(COc2ccc(Cl)cc2)s1)c1ccco1	APOBEC3G inh 71.0, PfG6PD inh 66.3 | A3G conf 43.3 | UDG A3G counter inactive | PfG6PD confirm inactive
Cc1cc(-c2n[nH]c(=S)n2CC(C)C)cs1	APOBEC3G inh 49 | A3G conf 66 | UDG A3G counter inactive
c1ccc(-c2nn3c(Cn4nnc5ccccc54)nnc3s2)cc1	APOBEC3G inh 45.5, PfG6PD inh 74.7 (no result: TAG inh) | A3G conf 41.3 | UDG A3G counter inactive | PfG6PD confirm inactive
COC(=O)[C@H](C)NC(=O)c1cc2c(cn1)[nH]c1ccccc12	APOBEC3G inh 49.6, PfG6PD inh 90.4 (no result: TAG inh) | A3G conf 76.9 | UDG A3G counter inactive | PfG6PD confirm 55.0 | Diaphorase 10uM inactive | Diaph ctr 30uM inactive
CCN(CC)c1ccc(NC(=O)c2ccccn2)cc1S(=O)(=O)Nc1ccccc1OC	APOBEC3G inh 56.2, PfG6PD inh 60.4 | A3G conf 50.8 | UDG A3G counter inactive | PfG6PD confirm inactive
COc1ccc(C)cc1Nc1n[n+](-c2ccccc2)c(-c2ccc(SC)cc2)s1	none
S=c1[nH]nc(CSc2nc3ccccc3s2)n1Cc1ccccc1	none
COc1ccccc1NS(=O)(=O)c1cc(NC(=O)c2ccc(Cl)nc2)ccc1N1CCCC1	APOBEC3G inh 65.7, PfG6PD inh 71.9 | A3G conf 68.5 | UDG A3G counter inactive | PfG6PD confirm 49.6 | Diaphorase 10uM inactive | Diaph ctr 30uM inactive
Cc1ccc(SSc2cc(C)ccc2N)c(N)c1	APOBEC3G inh 79.5, PfG6PD inh 63.6 | A3G conf 86.2 | PfG6PD confirm inactive
COc1cc(NS(=O)(=O)c2ccc(NC(C)=O)cc2)nc(OC)n1	none (no result: TAG inh)
O=C(Nc1ccc(N2CCOCC2)c(S(=O)(=O)Nc2ccc(Cl)cc2)c1)c1cnccn1	APOBEC3G inh 46.4, PfG6PD inh 73.4 | A3G conf 60.4 | UDG A3G counter inactive | PfG6PD confirm inactive
CCC(CC)c1nnc(NC(=O)COc2ccc3c(c2)OCO3)s1	APOBEC3G inh 45.1 (no result: TAG inh) | A3G conf 47.1 | UDG A3G counter inactive
CC(NC(=O)c1sc2cc([N+](=O)[O-])ccc2c1Cl)C(C)(C)C (stereo unspecified)	APOBEC3G inh 54.8, PfG6PD inh 97.3 (no result: TAG inh) | A3G conf 69.1 | UDG A3G counter inactive | PfG6PD confirm 70.0 | Diaphorase 10uM inactive | Diaph ctr 30uM inactive
CC(C)n1c(SCC(=O)Nc2nc3c(s2)CCCC3)nc2c1c(=O)n(C)c(=O)n2C	none
Cc1ccc(N(CC(=O)NCc2ccccc2)C(=O)CCC(=O)Nc2ccccn2)cc1C	none (no result: TAG inh)
c1cncc(-c2nn3c(Cn4cnc5ccccc54)nnc3s2)c1	APOBEC3G inh 53.4, PfG6PD inh 64.7 (no result: TAG inh) | A3G conf inactive | UDG A3G counter inactive | PfG6PD confirm inactive
CCN(C(=O)COC(=O)c1c(-c2ccccc2)noc1C)c1c(N)n(Cc2ccccc2)c(=O)[nH]c1=O	none
CC(C(=O)NCCc1ccccc1)N1c2cccc3cccc(c23)S1(=O)=O (stereo unspecified)	none
CS(=O)(=O)N(CC(=O)N1CCCC1)Cc1ccc(F)cc1	none (no result: TAG inh)
NC(=O)c1c(NC(=O)CCCn2cnc([N+](=O)[O-])n2)sc2c1CCCC2	APOBEC3G inh 59.2, PfG6PD inh 75.8 | A3G conf 41.4 | UDG A3G counter inactive | PfG6PD confirm inactive
Cc1ccc(C2(C)NC(=O)N(CC(=O)Nc3nc(-c4ccccn4)cs3)C2=O)cc1 (stereo unspecified)	APOBEC3G inh 55.9, PfG6PD inh 72.1 | A3G conf 67.4 | UDG A3G counter inactive | PfG6PD confirm inactive
COC(=O)CCC(=O)Nc1sc(Cc2ccccc2)c(C)c1C(N)=O	APOBEC3G inh 44.5, PfG6PD inh 75.2 | A3G conf 57.0 | UDG A3G counter inactive | PfG6PD confirm 63.1 | Diaphorase 10uM inactive | Diaph ctr 30uM inactive

Screens (PubChem)
